Laboratory results reported in PubChem BioAssay (NCATS).
“And” between values parts separate entries of the source, which are not always exact repeats. Identical values can stand only once. Records with an inconclusive call do not appear. The source made the active and inactive calls. Calls follow the shape of the full dose curve.

Assay: Primary qHTS to identify inhibitors of SARS-CoV-2 cell entry (AID 1645846); also: nearly all actives have a fitted effect of over 45% in size
Conditions: SARS-CoV-2 pseudovirus cell entry assay, luminescence; activity change, negative = inhibition: at 57.1 µM (top of the series) unless noted; series mostly up to 57.1 µM
Summary of the method: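 Luminescence readout (Bright-Glo luciferase) 48 h after pseudoparticle addition. HEK293-ACE2 cells, 1500/well; compound pre-incubation 1 h; Normalized to spike PP and bald PP.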

Compound	Potency	activity change, negative = inhibition
O=C(O)CCCCC1CCSS1 (stereo not given)	inactive	
O=C(NCCO[N+](=O)[O-])c1cccnc1	inactive	
CC(=O)O[C@@H]1C(=O)O[C@@H]2[C@H]1OC(=O)[C@@H]2OC(C)=O		-38.2%
CCOC(=O)c1ccc(N)cc1	inactive	
O=C(O)c1cc(=O)c2c(OCC(O)COc3cccc4oc(C(=O)O)cc(=O)c34)cccc2o1	inactive	
CCCNC(C)C(=O)Nc1ccccc1C (stereo not given)	inactive	
CNC[C@H](O)[C@@H](O)[C@H](O)[C@H](O)CO		-19.7%
CC(=O)N=c1sc(S(N)(=O)=O)nn1C		-31.8%
COc1cc(C(=O)NC2CCCNC2)cc(OC)c1OC (stereo not given)		-15.8%
OCCOCCN1CCN(C2=Nc3ccccc3Sc3ccccc32)CC1		-1.17%
CCCCCCCCCCCC(=O)[O][Sn]([CH2]CCC)([CH2]CCC)[O]C(=O)CCCCCCCCCCC		-23.2%
CC(C)(Oc1ccc(Cl)cc1)C(=O)OCCCOC(=O)C(C)(C)Oc1ccc(Cl)cc1		-28.5%
CC(=O)SCC(CC(=O)c1ccc(C)cc1)C(=O)O (stereo not given)	inactive	
COc1c2occc2cc2ccc(=O)oc12	inactive	
NS(=O)(=O)c1cc(C(=O)O)cc(N2CCCC2)c1Oc1ccccc1	inactive	
CC(=O)N(c1onc(C)c1C)S(=O)(=O)c1ccc(N)cc1	inactive	
CC(=O)NC[C@H]1CN(c2ccc(N3CCOCC3)c(F)c2)C(=O)O1		-4.07%
CCOC(=O)[C@H](CCc1ccccc1)N[C@@H](C)C(=O)N1CCC[C@H]1C(=O)O		-3.71% and -6.05%
Cc1ccsc1/C=C/C1=NCCCN1C		-11.3%
CCOC(=O)[C@H](CCc1ccccc1)N[C@H]1CCCN2CCC[C@@H](C(=O)O)N2C1=O		-27.1%
